# High-throughput results (PubChem BioAssay)
# Pin1 inh – human Pin1 inhibition. Q13526. Pin1 FP peptide displacement, HiFluor488, 10 min. Potency, µM (doses to about 115 µM), for inactives: at the highest dose activity, negative = inhibition, usual class: inhibitors. 390,000 compounds, 0.009% hits; active = well fitted inhibition curve with a large enough effect in the polarisation, with a control signal flat, not every such curve was filed as active; inconclusive = small, poorly fitted or top-dose-only effect, or effect the other way, or a change in a side signal; inactive = no such curve, though single readings can be large or run the other way; the % refers to the polarisation; also: % is scaled to controls: 0 for no effect and ±100 for the full control effect
# Target sequence (Q13526 whole entry, looked up): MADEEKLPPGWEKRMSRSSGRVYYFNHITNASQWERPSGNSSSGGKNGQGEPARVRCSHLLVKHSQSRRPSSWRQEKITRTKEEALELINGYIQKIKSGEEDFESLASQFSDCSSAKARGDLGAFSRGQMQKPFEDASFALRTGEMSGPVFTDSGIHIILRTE
# GLP-1R agonist – agonists of human GLP-1 receptor | P43220 | HEK293 GLP-1R CRE-luciferase, luminescence, 4-6 h; cells express a hypersensitive GLP-1R form | Potency, µM (highest dose often 45.6 µM), for inactives: top-dose activation, actives largely listed as activators | 380,000 compounds, 0.007% hits; also: % of control where 0% means no effect
# GLP1R cytotox – cytotoxic in the GLP-1 receptor inverse agonist counter-screen; HEK293 cAMP-luciferase reporter cells, luminescence, 24 h; Potency, µM (series often up to 38.3 µM), inactives show at the top dose activity change, negative = inhibition, hits mostly inhibitors; 410,000 compounds, 0.13% hits; AID 624418;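 also: loss of luciferase light is scored as toxicity; % is scaled to controls: 0 for no effect and ±100 for the full control effect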
#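 Luminescence readout: signal drop marks cytotoxicity. Plated cells grew 12 h at 37 °C, 5% CO2, received 23 nL compound for 24 h, then got luciferase reagent, read after 12 min at RT.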
# Tb PGK inh – inhibitors of T. brucei phosphoglycerate kinase. P07378. PGK/GAPDH coupled, Kinase-Glo luminescence, 60 min. Potency, µM (doses to about 57.5 µM), for inactives: top-dose activity change, negative = inhibition, usual class: inhibitors. 380,000 compounds, 0.043% hits. AID 602233; also: % is scaled to controls: 0 for no effect and ±100 for the full control effect; nearly all actives have a fitted effect of over 60% in size
#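 Luminescent ATP detection (Kinase-Glo Plus) follows a 60-minute room-temperature incubation, with wells lacking PGK as controls. Buffer: 100 mM TEA (pH 7.6), 5 mM MgCl2, 0.01% Tween-20. Coupling enzyme GAPDH (100 nM final) supplies unstable 1,3-BPG in-well.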
# Tb PFK inh – inhibitors of T. brucei phosphofructokinase; O15648; T. brucei PFK, ADP-Glo luminescence; Potency, µM (titrated, usually from 57.5 µM), without a hit: at the highest dose activity, negative = inhibition, most hits filed as inhibitors; 330,000 compounds, 0.17% hits; AID 485367;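 also: 0% = uninhibited 1x PFK enzyme wells and -100% = no-enzyme wells; nearly all actives have a fitted effect of over 60% in size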
# Target sequence (O15648 whole entry, looked up): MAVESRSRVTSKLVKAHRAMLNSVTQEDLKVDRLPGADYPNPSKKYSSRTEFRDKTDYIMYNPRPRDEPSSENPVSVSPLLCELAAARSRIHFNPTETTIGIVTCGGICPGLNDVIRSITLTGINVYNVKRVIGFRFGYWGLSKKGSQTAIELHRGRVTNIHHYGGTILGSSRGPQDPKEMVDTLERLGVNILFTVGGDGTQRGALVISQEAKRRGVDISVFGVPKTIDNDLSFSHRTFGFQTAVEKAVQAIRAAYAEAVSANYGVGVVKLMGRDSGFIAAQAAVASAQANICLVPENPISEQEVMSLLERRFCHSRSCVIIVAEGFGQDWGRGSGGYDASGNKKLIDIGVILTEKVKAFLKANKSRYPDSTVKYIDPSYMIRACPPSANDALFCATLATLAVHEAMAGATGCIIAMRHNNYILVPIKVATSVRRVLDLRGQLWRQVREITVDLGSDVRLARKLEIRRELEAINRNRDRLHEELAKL
#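 Luminescent ADP detection (ADP-Glo, two-step: ATP depletion then ADP-to-ATP conversion for luciferase) reported PFK activity after 45 min room-temperature reaction of 1.25 nM enzyme with 0.5 mM F6P and 0.1 mM ATP at pH 8.0.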
# GLP-1R inv ag – inverse agonists of human GLP-1 receptor; P43220; 410,000 compounds, 1.6% hits; HEK293 GLP-1R CRE-luciferase, luminescence, 24 h; GLP-1R form is constitutively active; Potency, µM (series often up to 38.3 µM), inactives show at the top dose activity change, negative = inhibition, actives largely listed as inhibitors; also: % is scaled to controls: 0 for no effect and ±100 for the full control effect; nearly all actives have a fitted effect of over 55% in size
#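 Constitutively active GLP-1R drives a cAMP-responsive luciferase in stably transfected HEK293 cells; test compounds are added after overnight (12 h) attachment and left 24 hr, and signal loss in luminescence marks inhibition.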
# Numbers without * were called inactive; i = inactive; ? = inconclusive; / = no result given; ! = not active in a repeat; [ ] = dose if it differs, or a comment. Only some compounds are listed: those with a hit (about 1.8% of all), similar ones and a draw of the others. Unless noted, calls follow the shape of the dose curve; as a rule, active = well fitted curve in the direction sought with a large enough effect; inconclusive = small, poorly fitted or top-dose-only effect, or another doubt; inactive = no such curve, though single readings can be large; an effect the other way counts as inactive or inconclusive. Potency is read from the fitted curve at half-maximal effect.
SMILES,Pin1 inh,GLP-1R agonist,GLP1R cytotox,Tb PGK inh,Tb PFK inh,GLP-1R inv ag
O/N=C/c1cc(Br)cc(Br)c1OCc1ccccc1,-2.7%,5.2%,-5.5%,7.0%,-1.4%,10µM*
COc1ccccc1N(CC(=O)NCCSc1ccccc1)S(=O)(=O)c1ccccc1,-6.1%,-1.3%,0.5%,-5.1%,/,?
FC(F)(F)COc1nc(OCC(F)(F)F)nc(N2CCN(c3ccccc3)CC2)n1,0.8%,-0.8%,-19.8%,-0.8%,-5.1%,5.01µM*
COc1ccccc1C(=O)Nc1c(C(=O)N(CCN(C)C)Cc2ccco2)oc2ccccc12,-0.2%,21.6%,?,-4.8%,-0.3%,?
O=S(=O)(NC1CCCC(NS(=O)(=O)c2c(F)cccc2F)C1)c1ccc2c(c1)OCCO2 (stereo not given),30.4%,/,/,/,/,/
C/C(=N\NC(=S)NCCc1ccccc1)c1ccc(Cl)cc1,-1.6%,?,?,-4.5%,3.8%,10µM*
Cc1ccc(NC(=O)CCn2c(=O)c3cccn3c3ccccc32)c(Cl)c1,?,/,-7.8%,3.7%,/,-22.8%
CCOC(=O)c1ccc(CN(Cc2ccc(F)cc2)S(=O)(=O)c2ccc(F)cc2)cc1,-6.7%,/,2.1%,5.1%,/,?
CC(=O)N/N=C/c1ccc([N+](=O)[O-])o1,/,-5.1%,/,/,/,/
CCCn1c2ccc(C)cc2c2nnc(SCCN3CCCCC3)nc21,?,15.1%,-13.5%,0.3%,0.0%,7.08µM*!
Cc1ccc(NC(=S)NC(NC(=O)c2ccccc2)C(Cl)(Cl)Cl)c(C)c1 (stereo not given),15.1%,-23.3%,?,i,-0.6%,3.55µM*
CCOCCCNC(=O)Cn1ncc2c([nH]c3ccccc32)c1=O,2.1%,/,-7.8%,10.6%,/,8.8%
COc1ccccc1NC(=O)N(Cc1ccccc1)c1ccccn1,0.0%,0.9%,13.4%,6.0%,14.1%,7.08µM*
CCN(c1ccccc1)S(=O)(=O)c1ccc(OC)c(NC(=O)Cc2ccc(OC)c(OC)c2)c1,18.8%,-1.9%,2.0%,0.7%,18.1%,-23.2%
COc1ccc(Cl)cc1NC(=O)CN(C)CC(=O)Nc1ccccc1-c1ccccc1,12.1%,1.3%,?,i,-0.9%,?
O=[N+]([O-])c1ccc(C2CCCC/C2=N\OCc2cccc(F)c2)c([N+](=O)[O-])c1 (stereo not given),2.3%,-3.8%,20.9%,-5.2%,0.0%,10µM*
CCc1nn2c(-c3ccccc3OC)ccnc2c1-c1ccccc1,4.4%,-0.4%,1.8%,-0.5%,/,10µM*
CCOc1ccc(-c2nnc(-c3ccccc3)o2)cc1,-0.7%,-12.6%,-2.8%,-7.6%,-1.6%,5.01µM*
O=c1[nH][nH]c2c1[C@H](c1ccc(F)cc1)O[C@H](C1CCCCC1)C2,/,0.4%,3.7%,/,/,2.82µM*
O=C(c1ccc2c(=O)n3c(nc2c1)CCCCC3)N1CCN(c2ccc(Cl)cc2)CC1,2.5%,-4.0%,9.8%,-3.0%,-1.2%,7.08µM*
CC(=O)c1ccc(-c2csc3ncnc(Sc4nnnn4C)c23)cc1,-0.3%,/,/,/,/,/
Cc1ccccc1NC(=O)N1CCc2c(sc3c2CCCC3)C1c1ccccc1 (stereo not given),22.2%,/,12.5%,18.1%,/,10µM*
CCOc1ccccc1NC(=O)c1c(NCc2ccc(C)o2)sc2c1CCCCC2,-3.2%,/,-2.1%,-1.2%,/,-7.6%
CN1CCN(Nc2nn3c(=O)c4ccccc4nc3s2)CC1,1.0%,/,/,/,/,/
COc1ccc(OC)c(CNC(=O)c2cc(S(=O)(=O)N3CCC(C)CC3)cn2C)c1,7.8%,1.8%,2.9%,8.2%,/,-25.7%
SMILES,Pin1 inh,GLP-1R agonist,GLP1R cytotox,Tb PGK inh,Tb PFK inh,GLP-1R inv ag
CC1=C(C#N)C(=O)N(C2CCS(=O)(=O)C2)C(=O)/C1=C\c1ccco1 (stereo not given),/,/,/,/,15.1µM*,/
CC1=C(c2ccc(C)cc2)S(=O)(=O)NC1=NCCCN1CCN(c2ccc(F)cc2)CC1,-1.2%,/,-11.2%,1.1%,/,11.2µM*
Cc1ccc(C)c(S(=O)(=O)N2CCCC2CNC(=O)C(=O)Nc2ccccc2)c1 (stereo not given),/,-1.0%,1.8%,-9.5%,/,?
Cc1ccc(-c2noc(-c3ccc(NC4CCCC4)c([N+](=O)[O-])c3)n2)cc1,2.0%,/,4.3%,-9.6%,/,-3.9%
Cc1ccc(OCCn2c(CCNC(=O)C(C)C)nc3ccccc32)cc1,0.5%,-3.4%,-11.1%,i,-5.3%,7.94µM*
O=C(O)Cc1cc(F)c(S(=O)(=O)N2CCN(S(=O)(=O)c3ccc4c(c3)OCCO4)CC2)cc1F,7.1%,/,/,/,/,/
CN(Cc1ccccc1)S(=O)(=O)c1ccc(NC(=S)NC(=O)C(C)(C)C)cc1,-13.5%,-2.2%,-2.1%,?,-0.2%,?
COc1ccc(CNC(=O)Cn2c(=O)cc(-c3ccccc3)c3c(C)nn(C)c32)cc1,?,/,-1.1%,-4.6%,/,2.4%
O=C(C[n+]1ccc(-c2cc(C(=O)Nc3cccc(C(F)(F)F)c3)c3ccccc3n2)cc1)c1cccc([N+](=O)[O-])c1,18.1%,-1.2%,?,-10.3%,4.8%,11.2µM*
N=c1c2c(ncn1Cc1ccco1)Oc1cc(O)ccc1C2c1ccccc1 (stereo not given),?,6.8%,2.1%,-2.4%,0.7%,39.0%
Cc1cc(C)c(OCCOCCN2CCNCC2)c(C)c1,-6.3%,0.9%,0.7%,-1.1%,7.9%,10µM*
CCC(C)Sc1cc(-c2nc3ccccn3c2NC2CCCCC2)ccc1OC (stereo not given),-4.2%,-1.0%,-22.1%,i,?,5.62µM*
CNC(=O)c1c(O)c2cccc3c2n(c1=O)CCC3,2.2%,3.9%,?,-3.6%,-1.2%,1.78µM*
COc1ccccc1C(=O)NC(=O)Nc1ccc(-c2cc(C(F)(F)F)nn2-c2ccccc2)cc1,0.4%,/,-4.8%,/,/,-2.2%
Cc1cc(Cl)ccc1OCC(=O)N(Cc1ccco1)Cc1ccccc1F,8.5%,/,7.1%,i,/,11.2µM*
CN1CCC(N(C)C(=O)c2ccc(Cl)c(S(=O)(=O)N(C)c3ccc(Cl)cc3)c2)CC1,-2.0%,-1.3%,-13.8%,3.3%,0.4%,11.2µM*
CC(C)(C)c1ccc(S(=O)(=O)N2CCC(O)(c3ccc(Cl)cc3)CC2)cc1,0.1%,2.2%,-13.2%,-7.9%,-7.1%,7.08µM*
CN1CCN(CC2(O)CCN(S(=O)(=O)c3ccc(Cl)cc3)CC2)CC1,-12.5%,4.3%,15.2%,-1.8%,-0.4%,0.891µM*
C=CCc1cccc(/C=N/NC(=O)CCC(=O)Nc2ccc(F)cc2)c1O,2.2%,2.9%,6.3%,-3.5%,-3.1%,?
OC(CN1CCCC1)Cn1ccc2ccccc21 (stereo not given),-1.5%,-0.1%,23.3%,/,-10.2%,9.0%
